# Results from PubChem BioAssay (EPA / NIEHS).
# Records with an inconclusive call do not appear. The source made the active and inactive calls. How the source made its calls, unless noted: active means hit-call score of the fitted dose curve at least 0.9, where 1 is the maximum; inactive means score below 0.9.
# How the values were obtained:
# [1] = CEETOX_H295R_TESTO_noMTC: CeeTox H295R High-throughput Steroidogenesis Assay for Testosterone (TESTO), maximum tolerated concentration (MTC) filtered results only (AID 2283924); details: actives raise or lower the signal
# Protocol: CEETOX_H295R is a cell-based, multiplexed-readout assay that uses H295R, a human adrenal gland cell line, with measurements taken at 48 hours after chemical dosing in a 96-well plate.CEETOX_H295R_TESTO_noMTC is one of 12 assay component(s) measured or calculated from the CEETOX_H295R assay (11 hormones and 1 viability assay). It is designed to make measurements of hormone induction, a form of inducible reporter, as detected with absorbance signals by HPLC-MS-MS technology. The concentrations for these components have not been pre-filtered for the maximum tolerated concentration (MTC) based on the MTT assay (_noMTC).Data from the assay component CEETOX_H295R_TESTO_noMTC was analyzed into 1 assay endpoint. This assay endpoint, CEETOX_H295R_TESTO_noMTC, was analyzed with bidirectional fitting relative to DMSO as the negative control and baseline of activity. […]
# Cell culture and media preparation procedures were conducted in accordance with OECD Test No. 456 guidelines, with minor modifications. […] For steroid quantification, media samples were shipped to OpAns, LLC (Durham, NC) on dry ice, and samples were thawed to room temperature prior to liquid-liquid extraction. […] Steroid hormones were separated by HPLC, eluted using a reverse phase C18 gradient with electrospray positive ionization, followed by quantification by tandem mass spectrometry (MS/MS). […]
# PGR (gene 5241) [2] = target: PGR (gene 5241) (UniProt P06401); experiment: TOX21_PR_BLA_Followup_Agonist_ratio: Tox21 HEK293 Progesterone Receptor (PR) Agonism Beta-lactamase Follow-Up Assay, Ratio (AID 2283933; active means hit-call score of the fitted dose curve at least 0.9, where 1 is the maximum)
# In short: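 HEK293T PR-UAS-bla, 2% CS-FBS; 6 hr preincubation, cpd/DMSO pinned, 16 hr 37C/5% CO2; LiveBLAzer B/G 2 hr RT; FRET ch2/ch1 ratio, agonist direction vs DMSO. Viability by CellTiter-Glo in same wells.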
# PGR (gene 5241) [3] = target: PGR (gene 5241) (UniProt P06401); experiment: TOX21_PR_LUC_Followup_Agonist: Tox21 HEK293 Progesterone Receptor (PR) Agonism Luciferase Follow-Up Assay (AID 2283937)
# In short: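 Cells: HEK293-PR-A-luc, 3,000/well, 10% charcoal-stripped FBS assay medium. Compound added after 5 h; 16 h, 37C, 0% CO2. ONE-Glo luciferase, luminescence. Positive fit vs DMSO.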
# [4] = TOX21_PR_LUC_Followup_Agonist_viability: Viability Assessment in the Tox21 HEK293 Progesterone Receptor (PR) Agonism Luciferase Follow-Up Assay (AID 2283941; active means hit-call score of the fitted dose curve at least 0.9, where 1 is the maximum;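 further: loss of signal means cytotoxicity so actives lower viability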)
# In short: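 Cells were kept 5 days in charcoal-stripped serum medium before plating HEK293-PR-A-luc at 3,000 cells/well. After 5 h they received DMSO-dissolved compound and incubated 16 h at 37C. Viability was taken from CellTiter-Glo ATP luminescence.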
# [5] = CCTE_Shafer_MEA_acute_spike_number: CCTE's Neural Acute Assay for Total Number of Spikes, Shafer Lab (AID 2284008);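 on AC50: curve fitted for decrease in spike count so AC50 reflects inhibitors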
# In short: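 Rat primary cortical neurons on 48-well MEA plates, DIV 13 or 15, at 37 C. 40 min baseline then 40 min with compound (0.03-40 uM); spikes detected at 8x rms noise, expressed as percent change from baseline.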
# [6] = CCTE_Shafer_MEA_acute_firing_rate_mean: CCTE's Neural Acute Assay for Mean Firing Rate, Shafer Lab (AID 2284009);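 further: analyzed for loss of signal so actives lower firing rate relative to DMSO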
# In short: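 Percent change in well-mean firing rate was derived from extracellular spikes detected at 8x rms noise (300-5000 Hz band-pass) before and after a 40-min compound exposure. Cultures were primary rat cortical neurons, tested at 0.03-40 uM.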
# [7] = CCTE_Harrill_HTTr_Viability_MCF7: CCTE's 6-hour Cell Viability Assessment for the High-Throughput Transcriptomics (HTTr) Platform, in MCF-7 cells cultured in DMEM + 10% fetal bovine serum, Harrill Lab (AID 2284010)
# In short: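 Cells were dosed with chemicals in an eight-point dilution series, imaged 6 hours later for propidium iodide uptake, and the endpoint was analyzed by bidirectional fitting against DMSO as negative control.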
# [8] = CCTE_Harrill_HTTr_Apoptosis_MCF7: CCTE's 6-hour Apoptosis Assessment for the High-Throughput Transcriptomics (HTTr) Platform, in MCF-7 cells cultured in DMEM + 10% fetal bovine serum, Harrill Lab (AID 2284011)
# In short: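 MCF-7 cells in DMEM + 10% FBS exposed 6 h to chemicals over an eight-point dilution series. Caspase-3/7 activation imaged by high-content CellEvent Green staining; fitted bidirectionally versus DMSO.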
# PGR (gene 5241), sequence (P06401 whole entry, looked up): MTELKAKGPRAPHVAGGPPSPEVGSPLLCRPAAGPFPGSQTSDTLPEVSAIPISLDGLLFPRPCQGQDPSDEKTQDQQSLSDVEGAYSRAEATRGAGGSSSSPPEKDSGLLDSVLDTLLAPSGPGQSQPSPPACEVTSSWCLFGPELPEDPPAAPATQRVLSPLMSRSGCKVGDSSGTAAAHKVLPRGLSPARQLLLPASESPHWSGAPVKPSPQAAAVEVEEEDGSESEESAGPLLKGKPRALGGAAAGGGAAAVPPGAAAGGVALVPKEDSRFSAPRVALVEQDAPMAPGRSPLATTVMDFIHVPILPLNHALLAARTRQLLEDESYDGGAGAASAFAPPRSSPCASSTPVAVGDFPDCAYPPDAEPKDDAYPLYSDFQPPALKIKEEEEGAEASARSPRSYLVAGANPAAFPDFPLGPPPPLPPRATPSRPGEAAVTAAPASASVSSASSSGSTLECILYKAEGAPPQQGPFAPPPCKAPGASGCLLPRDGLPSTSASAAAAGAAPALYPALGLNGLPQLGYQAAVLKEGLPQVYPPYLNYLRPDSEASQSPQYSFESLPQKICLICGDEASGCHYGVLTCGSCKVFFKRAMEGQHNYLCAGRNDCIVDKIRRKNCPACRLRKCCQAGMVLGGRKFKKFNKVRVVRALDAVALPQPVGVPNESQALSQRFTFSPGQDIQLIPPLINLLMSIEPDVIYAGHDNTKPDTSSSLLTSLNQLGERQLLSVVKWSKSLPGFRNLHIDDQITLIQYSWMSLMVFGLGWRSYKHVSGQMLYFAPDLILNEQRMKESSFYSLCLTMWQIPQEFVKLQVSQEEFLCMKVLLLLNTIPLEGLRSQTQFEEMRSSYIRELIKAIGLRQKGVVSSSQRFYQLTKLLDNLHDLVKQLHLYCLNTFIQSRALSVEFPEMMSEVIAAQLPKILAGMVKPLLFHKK
structure (smiles),measurement,setting,value
COc1ccc(C(=O)/C(Br)=C\C(=O)O)cc1,AC50,[1],83.6 µM (active)
N#Cc1ccc(C(c2ccc(C#N)cc2)n2cncn2)cc1,outcome,[1],inactive
c1ccc2c(c1)[nH]c1ccccc12,outcome,PGR (gene 5241) [2],inactive
same,outcome,PGR (gene 5241) [3],inactive
same,outcome,[4],inactive
Oc1ccc(-c2ccccc2)c(Cl)c1,outcome,PGR (gene 5241) [2],inactive
same,outcome,PGR (gene 5241) [3],inactive
Nc1ccc(C(=O)OCCCOC(=O)c2ccc(N)cc2)cc1,outcome,[4],inactive
Nc1cccc(N)n1,AC50,[5],5.05 nM (active)
same,AC50,[6],3.19 nM (active)
CC(CCC(=O)O)(c1ccc(O)cc1)c1ccc(O)cc1,outcome,[5],inactive
same,outcome,[6],inactive
CC(C)=CCl,outcome,[7],inactive
O=C(O)/C=C/c1ccccc1,outcome,[7],inactive
Nc1ccc(C(=O)O)cc1,outcome,[7],inactive
Clc1cc(Cl)c(Cl)c(Cl)c1Cl,outcome,[7],inactive
C1CNCCN1,outcome,[5],inactive
same,outcome,[6],inactive
same,outcome,[7],inactive
same,outcome,[8],inactive
CC1CCC(=O)C1=O (configuration not stated),outcome,[7],inactive
CC=CC(=O)OCC(C)C,outcome,[7],inactive
Oc1ccccc1Cc1ccccc1O,AC50,[5],207 nM (active)
same,AC50,[6],207 nM (active)
same,outcome,[7],inactive
same,outcome,[8],inactive
c1ccc(Nc2cccc3ccccc23)cc1,AC50,[5],1080 nM (active)
same,AC50,[6],979 nM (active)
CC1=CCC(C(C)C)C=C1 (configuration not stated),outcome,[7],inactive
CC1(C)CC(O)CC(C)(C)N1[O],outcome,[5],inactive
same,outcome,[6],inactive
same,outcome,[7],inactive
same,outcome,[8],inactive
C=C(C)C1CC=C(C)CC1 (configuration not stated),outcome,[7],inactive
C=C[C@@]1(C)CC(=O)[C@]2(O)[C@@]3(C)[C@@H](O)CCC(C)(C)[C@@H]3[C@H](O)[C@H](OC(C)=O)[C@@]2(C)O1,outcome,[7],inactive
CCOC(=O)/C=C\C(=O)OCC,outcome,[7],inactive
CC(C)[N+](C)(CCOC(=O)C1c2ccccc2Oc2ccccc21)C(C)C,outcome,[7],inactive
CC(C)(O)Cc1ccccc1,outcome,[7],inactive
CCCCOCCOC(=O)COc1ccc(Cl)cc1Cl,outcome,[7],inactive
CCCC(C)C(=O)OCC (configuration not stated),outcome,[5],inactive
same,outcome,[6],inactive
same,outcome,[7],inactive
CC(=O)OC/C=C(/C)CCC=C(C)C,outcome,[7],inactive
NNS(=O)(=O)c1ccc(Oc2ccc(S(=O)(=O)NN)cc2)cc1,outcome,[7],inactive
CC(C)CO,outcome,[7],inactive
C=Cc1ccc(OC(C)=O)cc1,outcome,[7],inactive
CC(=O)/C=C/C1C(C)=CCCC1(C)C (configuration not stated),outcome,[7],inactive
Cc1c(C(=O)c2c[nH]n(C)c2=O)ccc(S(C)(=O)=O)c1C1=NOCC1,outcome,[5],inactive
same,outcome,[6],inactive
same,outcome,[7],inactive
Cc1ccc([N+](=O)[O-])cc1N,outcome,[7],inactive
CC(=O)c1ccc(S(=O)(=O)NC(=O)NC2CCCCC2)cc1,outcome,[7],inactive
CC/C=C\CCOC(=O)c1ccccc1O,outcome,[5],inactive
same,outcome,[6],inactive
same,outcome,[7],inactive
N=C1C=CC(=C(c2ccc(N)cc2)c2ccc(N)cc2)C=C1,AC50,[7],1.06 µM (active)
CCOC(=O)C1=NOC(c2ccccc2)(c2ccccc2)C1,outcome,[7],inactive
Nc1ncnc2nc[nH]c12,outcome,[7],inactive
CN(C)c1ccc2nc3ccc(=[N+](C)C)cc-3sc2c1,outcome,[7],inactive
O=C(Oc1ccccc1)c1ccccc1O,outcome,[7],inactive
CC(C)(C)NC(=O)[C@H]1CC[C@H]2[C@@H]3CC[C@H]4NC(=O)C=C[C@]4(C)[C@H]3CC[C@]12C,outcome,[7],inactive
CCC(C)C(=O)OC (configuration not stated),outcome,[7],inactive
C1CCSC1,outcome,[7],inactive
same,outcome,[8],inactive
Cc1noc(NS(=O)(=O)c2ccc(N)cc2)c1C,outcome,[7],inactive
same,outcome,[8],inactive
CCCCCCCO,outcome,[7],inactive
same,outcome,[8],inactive
COC(Cc1ccccc1)OC,outcome,[7],inactive
same,outcome,[8],inactive
O=C(OCc1ccccc1)c1ccc(O)cc1,outcome,[7],inactive
same,outcome,[8],inactive
CCCCCCO,outcome,[7],inactive
same,outcome,[8],inactive
C=C(C)[C@@H]1CC=C(C)CC1,outcome,[7],inactive
c1ccc2cnccc2c1,outcome,[7],inactive
same,outcome,[8],inactive
Cc1c[nH]c(=O)[nH]c1=O,outcome,[7],inactive
same,outcome,[8],inactive
CC(=O)CC(=O)Nc1ccccc1C,outcome,[7],inactive
same,outcome,[8],inactive
CCCCCC(=O)OCC,outcome,[7],inactive
same,outcome,[8],inactive
Oc1c(Cl)cc(Cl)c(Cl)c1Cl,outcome,[7],inactive
same,outcome,[8],inactive
CC(C=O)c1ccccc1 (configuration not stated),outcome,[7],inactive
same,outcome,[8],inactive
CCCCC(C=O)CC (configuration not stated),outcome,[7],inactive
same,outcome,[8],inactive
Fc1ccc(Br)cc1,outcome,[7],inactive
same,outcome,[8],inactive
CC(=O)OCCc1ccccc1,outcome,[7],inactive
same,outcome,[8],inactive
CCOC(=O)C1=NN(c2ccc(Cl)cc2Cl)C(C)(C(=O)OCC)C1 (configuration not stated),outcome,[7],inactive
same,outcome,[8],inactive
CCCCCCCCCCCCC,outcome,[7],inactive
same,outcome,[8],inactive
O=C(O)CCC(=O)O,outcome,[7],inactive
CC12CCC(CC1)C(C)(C)O2,outcome,[7],inactive
same,outcome,[8],inactive
COC(=O)C=Cc1ccccc1,outcome,[7],inactive
same,outcome,[8],inactive
CCCc1ccc(O)c(OC)c1,outcome,[7],inactive
same,outcome,[8],inactive
CC(=O)c1ccccc1O,outcome,[7],inactive
same,outcome,[8],inactive
C=CCCCCCCCCC=O,outcome,[7],inactive
same,outcome,[8],inactive
Cn1ccnc1,outcome,[7],inactive
same,outcome,[8],inactive
CC(=O)CCC=C(C)C,outcome,[7],inactive
same,outcome,[8],inactive
CC(=O)OCC=C(C)C,outcome,[7],inactive
same,outcome,[8],inactive
CCCCCCC=O,outcome,[7],inactive
same,outcome,[8],inactive
CCCCCCCC(=O)OCC(COC(=O)CCCCCCC)OC(=O)CCCCCCC,outcome,[7],inactive
same,outcome,[8],inactive
CCCCOCC(C)O (configuration not stated),outcome,[7],inactive
same,outcome,[8],inactive
CC(C)(CO)C(O)C(=O)NCCCO (configuration not stated),outcome,[7],inactive
same,outcome,[8],inactive
O=C(O)CCCC(=O)O,outcome,[7],inactive
same,outcome,[8],inactive
CC(=O)CCC1=C(C)CCCC1(C)C,outcome,[7],inactive
same,outcome,[8],inactive
O=C(O)C1CCC(C(=O)O)CC1 (configuration not stated),outcome,[7],inactive
same,outcome,[8],inactive
CC(C)OC(=O)c1ccccc1,outcome,[7],inactive
same,outcome,[8],inactive
O=C(O[C@@H]1Cc2c(O)cc(O)cc2O[C@@H]1c1cc(O)c(O)c(O)c1)c1cc(O)c(O)c(O)c1,outcome,[7],inactive
same,outcome,[8],inactive
